Compound activity (PubChem)
An excerpt weighted towards active compounds, which were near 3.3% of everything screened.
Vaccinia mCherry: qHTS for Stage-Specific Inhibitors of Vaccinia Orthopoxvirus: mCherry Reporter Primary qHTS | Vaccinia virus mCherry reporter infection, fluorescence | Potency, µM (top dose mostly 36.5 µM), for the others: top-dose activity change, negative = inhibition, hits mostly inhibitors | hit rate 0.63% among 310,000; calls by dose curve; tested in A549 cells; note: nearly all actives have a fitted effect of over 35% in size
VACV Venus inh: qHTS for Stage-Specific Inhibitors of Vaccinia Orthopoxvirus: Venus Reporter Primary qHTS; Vaccinia virus Venus reporter expression, fluorescence; Potency, µM (doses to about 36.5 µM), for the others: at the highest dose activity change, negative = inhibition, hits mostly inhibitors; hit rate 0.46% among 330,000; AID 720580, 2013; calls by dose curve; tested in A549 cells; note: nearly all actives have a fitted effect of over 30% in size
HCV inh: qHTS Assay for Inhibitors of Hepatitis C Virus (HCV); Huh7.5.1 HCVcc-Cre infection, luciferase reporter, 44 h; Potency, µM (titrated, usually from 41.8 µM), for the others: at the top dose activity change, negative = inhibition, actives largely listed as inhibitors; hit rate 3.4% among 340,000; active = well fitted inhibition curve with a large enough effect; inconclusive = small, poorly fitted or top-dose-only effect, or another doubt; inactive = no such curve, though single readings can be large or run the other way
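Antiviral activity was scored by luciferase reporter output from cells infected with HCVcc-Cre (~0.5 moi) in presence of compound, 44 h infection period, cells seeded 1,000/well 4 h prior.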
Starred values were filed as active, the others as inactive; i = inactive; ? = inconclusive; / = not tested or not shown; [ ] = dose if it differs, or a comment. % is set by controls: 0 for no effect and ±100 for the full control effect; potency is the fitted concentration of half-maximal effect.

SMILES	Vaccinia mCherry	VACV Venus inh	HCV inh
Fc1ccc(NC(=S)NN=Cc2ccccc2Cl)cc1	-25%	-2%	-28%
CC(C)NC(=O)COC(=O)CNC(=O)C1CCCCC1	4%	-15%	/
CCc1cc(=O)oc2cc(C)cc(OC(C)C(=O)NC3CCN(Cc4ccccc4)CC3)c12 (stereo not drawn)	-8%	-12%	13µM*
CC1(C(=O)O)NCCc2cc(O)c(O)cc21 (stereo not drawn)	-12%	-9%	/
CCOC(=O)C1C(C(=O)OC)=C(c2ccc(OC)cc2)c2ccccc2N1S(=O)(=O)C(F)(F)F (stereo not drawn)	i	-17%	11µM*
c1cncc(OC2CCN(Cc3ccc4c(c3)CN(Cc3ccc5c(c3)OCO5)CCO4)CC2)c1	-7%	-8%	/
Cc1ccc(CSC2=NCCN2S(=O)(=O)c2ccc(F)cc2)cc1	-13%	-29%	3%
O=[N+]([O-])c1ccc(S(=O)(=O)Nc2nc3ccccc3nc2Nc2ccccc2)cc1	7%	-4%	?
COc1cccc(-n2c(-c3ccco3)nc3c(cnn3-c3ccc(Cl)cc3)c2=O)c1	-24%	-16%	/
CC(C)=CC(O)C/C(C)=C/COc1ccc2ccc(=O)oc2c1 (stereo not drawn)	10µM*	10µM*	?
CSc1cccc(CN2CCC(CO)(Cc3cccc(C(F)(F)F)c3)CC2)c1	-17%	-27%	?
COc1ccc2c(c1)OC[C@H]1[C@H]2N2C(=O)c3cc(Br)ccc3NC(=O)[C@@]2(C)[C@H]1c1ccccc1	i	-27%	?
O=C(/C=C/c1ccccc1Cl)c1ccc(O)cc1	?	-23%	6%
COc1ccc(NC(=O)C2CCN(Cc3cnn(-c4ccccc4)c3-n3cccc3)CC2)cc1OC	-13%	-29%	?
c1ccc(-c2sc3ccccc3c2-c2ccc(OCCN3CCCCC3)cc2)cc1	-15%	-18%	-12%
CC(=O)NC(c1ccc(Cl)cc1)c1c(O)ccc2ccc(O)cc12 (stereo not drawn)	-18%	-10%	-7%
O=C(/C=C/c1cccc([N+](=O)[O-])c1)c1ccc([N+](=O)[O-])o1	?	13µM*	11%[8.37 µM]
COc1ccc(S(=O)(=O)N2CCCC2=O)cc1N(C)S(C)(=O)=O	/	/	20%
Cc1cccc(Cn2c(NCC(C)O)nc3c2c(=O)n(C)c(=O)n3C)c1 (stereo not drawn)	/	-41%	4.5µM*
Cc1ccc(-n2c(C)nc3c(cnn3-c3ccccc3Cl)c2=O)cc1C	/	/	-2%
O=C(c1cc(C(=O)NCc2ccccc2)c(=O)n(Cc2ccccc2)c1)c1cc(Cl)ccc1O	-21%	?	?
Cc1cccc(CN2CCN(C3CN(C4CCCCC4)S(=O)(=O)C3)CC2)c1 (stereo not drawn)	-3%	-15%	/
COc1ccc(OCC(=O)Nc2ccc(S(=O)(=O)N3CCCCCC3)cc2)cc1	/	-30%	-2%
CCN(CC)C(=O)[C@H]1C[C@H](CC(=O)NCc2cccc(C(F)(F)F)c2)C(=O)N2CCc3c([nH]c4cc(CCC(=O)N(C)C)ccc34)[C@]12C	-23%	-6%	0%
COc1ccc(-n2nc3c(N4CCC(C(=O)NCCc5ccco5)CC4)nnc(C)c3c2C)cc1	-24%[7.34 µM]	-19%[7.34 µM]	?
SMILES	Vaccinia mCherry	VACV Venus inh	HCV inh
CN(Cc1ccc(F)cc1)C(=O)c1cccc(S(=O)(=O)N2CCN(Cc3ccccc3)CC2)c1	-23%	-20%	?
CCOC(=O)N1CCN(Cc2cc(Cl)c3cccnc3c2O)CC1	?	?	4µM*
COc1ccc(Br)cc1CN(C)CC(=O)Nc1cccc(S(N)(=O)=O)c1	-21%	-16%	-8%
Oc1ccccc1-c1cc(-c2ccc(F)cc2)n[nH]1	-23%	-12%	?
CN(C)CCCNC(=S)NCC(c1ccc(Cl)cc1Cl)c1c[nH]c2ccccc12 (stereo not drawn)	?	?	11µM*
Cc1ccc(NC(=O)C2CCN(c3ncnc4c3nc3n4CCCCC3)CC2)nc1	/	/	13µM*
CCN(CC)S(=O)(=O)c1ccc(C(=O)Nc2cc(C)cc(C)c2)cc1	-24%	-17%	-30%
COc1ccccc1-c1c(C)nn2c(-c3ccccc3)cc(C)nc12	-12%	?	5µM*
Cc1cccc(Cn2c(CNS(=O)(=O)c3ccc4c(c3)CCCC4)nc3cccnc32)c1	-9%	-10%	/
O=c1c2ccccc2c(-c2ccc(O)cc2)nn1-c1cccc(C(F)(F)F)c1	?	11µM*	?
COc1ccc(NC(=O)CSc2nnc(-c3nonc3NC(C)=O)n2C)cc1Cl	-7%	-11%	/
CCC(=O)N1CCN(c2ccc(Cl)cc2NC(=O)c2ccc([N+](=O)[O-])o2)CC1	?	?	-9%
COc1cc(OC)cc(C(=O)NCC(=O)NCCN2C(=O)S/C(=C\c3ccccc3Cl)C2=O)c1	/	/	10µM*
Cc1ccc(NC(=O)C2CCCN(c3nnc(C)c4c(C)n(-c5ccccc5)nc34)C2)cc1Cl (stereo not drawn)	?	11µM*	/
Cc1ccc(CN2C[C@H](Sc3ccccn3)C[C@H]2C(=O)Nc2ccc3sc(C)nc3c2)cc1	-8%	-2%	/
COc1ccc(OC)c(Nc2nc(C)nc3c2oc2ccccc23)c1	-1%	?	-22%
CCCCN1C(=O)CN(C2CCCCCC2)C(=O)C1c1ccc(OCC)c(OC)c1 (stereo not drawn)	-11%	-6%	/
COc1ccccc1NS(=O)(=O)c1cccc(C(=O)NC2CCN(Cc3ccccc3)CC2)c1	?	-10%	?
O=C(NCc1cc(C(F)(F)F)ccc1Cl)c1cccc2c1C(=O)c1ccc(N3CCOCC3)cc1S2(=O)=O	-28%	10µM*	-2%
CN=c1sc2ccccc2n1CC(O)COc1ccccc1 (stereo not drawn)	-24%	-22%	-5%
CC(O)(COc1ccccc1)c1ccc2c(c1)CN(C/C=C/c1ccco1)CCO2 (stereo not drawn)	-5%	3%	/
COc1ccccc1NC(=O)N1CCc2[nH]c3ccc(F)cc3c2C1	/	?	10µM*
COc1ccc(OCCN2CCN(C(=O)c3ccc(OC)cc3)CC2)cc1	-9%	-11%	10µM*
O=C(/C=C/c1ccc(F)cc1)NCC1Cc2cccc(-c3ncccn3)c2O1 (stereo not drawn)	-18%	-8%	/
O=C(c1cc(-c2ccccc2Cl)on1)N1CCN(C(=O)c2ccco2)CC1	-2%	-18%	16%
SMILES	Vaccinia mCherry	VACV Venus inh	HCV inh
CCN(CC)S(=O)(=O)c1cc([N+](=O)[O-])ccc1NNC(=O)Nc1ccc(Cl)c(Cl)c1	?	16µM*	?
CCNC(=O)N1CCN(CCCC(c2ccc(F)cc2)c2ccc(F)cc2)CC1	i	-22%	?
Cc1ccccc1OCCCCn1c(CO)nc2ccccc21	i	-13%	11µM*
O=C(CCC1N=C2c3ccccc3N=C(SCc3cccc(Cl)c3)N2C1=O)NCCc1ccccc1 (stereo not drawn)	-15%	-4%	/
COc1cc(NC(=O)c2ccco2)c(C(=O)O)cc1OC	/	/	4%
Cc1ccc(Cn2c(C)c(CNCc3ccc(OC(C)C)cc3)c(C(=O)O)c2C)cc1	-14%	-9%	/
C=CCn1c(SCC(=O)NC2(C)CCS(=O)(=O)C2)nc2ccccc21 (stereo not drawn)	/	/	3%
CCOC(=O)c1ccc(NC(=O)Cn2c(=O)cc(C(F)(F)F)c3c(C)nn(C)c32)cc1	-2%	2%	/
Cc1ccccc1Cn1c(C)nc2ccccc21	-1%	-8%	5.6µM*
O=C(/C=C/c1ccc(O)c(O)c1)OC(Cc1ccc(O)c(O)c1)C(=O)O (stereo not drawn)	1%	-5%	10µM*
Fc1ccc(/C=N/n2c(C3CCCCC3)n[nH]c2=S)cc1	/	/	4%
COc1ccc(Nc2nc(Nc3ccc(OC)cc3)nc(-n3[nH]c(=O)c(C)c3C)n2)cc1	?	-28%	10µM*
CC(=O)c1ccc(N2CCN(C(=O)Cn3cnc(S(=O)(=O)N4CCCCC4)c3)CC2)cc1	-13%[7.34 µM]	1%[7.34 µM]	15%
Cc1ccc(-c2csc(NC(=O)C[n+]3cc(-c4ccc(C)cc4)n4c3CCC4)n2)cc1	?	?	3.5µM*
